The campaign covered roughly 370,000 compounds. About 760 (0.21%) were called active.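 The calls were made as follows: active = inhibition above a per-campaign cutoff: mean of compounds within control limits plus 3 SD (cut at about 15% in these data); inactive = the rest.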 The list comes from a sample in which actives are over-represented; it also holds similar structures and randomly drawn compounds.
These compounds were tested against Fibrinogen beta chain (Homo sapiens) (UniProt P02675) (assay: inhibitors of Tn6 peptide binding to fibrin DD(E), primary screen, biochemical, fluorescence polarization, human fibrin, Tn6 probe (AID 720509;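 also: 0% = median of all compound wells on the plate and 100% = blocking peptide control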)). Conditions: Fibrin DD(E) TRITC-Tn6 fluorescence polarization displacement; at 8.3 µM; active compounds read high.
Sequence of Fibrinogen beta chain (Homo sapiens) (P02675 whole entry, looked up): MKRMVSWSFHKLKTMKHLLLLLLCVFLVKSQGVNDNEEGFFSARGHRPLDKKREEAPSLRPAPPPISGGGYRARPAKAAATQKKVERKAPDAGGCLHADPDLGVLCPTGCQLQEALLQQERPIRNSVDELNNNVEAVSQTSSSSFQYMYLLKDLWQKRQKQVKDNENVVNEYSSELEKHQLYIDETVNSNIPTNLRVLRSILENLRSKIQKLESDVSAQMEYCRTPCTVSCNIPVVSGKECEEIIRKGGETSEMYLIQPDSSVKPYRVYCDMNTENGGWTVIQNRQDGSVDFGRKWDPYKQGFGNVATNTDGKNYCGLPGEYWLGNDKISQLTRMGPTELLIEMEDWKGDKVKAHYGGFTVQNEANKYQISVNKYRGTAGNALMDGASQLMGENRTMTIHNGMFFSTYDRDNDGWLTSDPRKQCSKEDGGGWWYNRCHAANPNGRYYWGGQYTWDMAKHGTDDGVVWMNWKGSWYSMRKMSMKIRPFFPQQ

SMILES	inhibition
CO[C@H]([C@H](C)/C=C/N(C)C=O)[C@@H](C)C(=O)CC[C@H](C)[C@H](O)[C@H](C)[C@H]1OC(=O)/C=C/C(C)=C/[C@H](O)[C@H](OC)C[C@@H]2C=CC[C@@H](C[C@H](OC)[C@@]3(CO3)[C@@H](OC)C[C@@H](OC)[C@@H]1C)O2	1.04% (inactive)
CC(=O)C1(O)CCC2C3CCC4=C(Cl)C(=O)CCC4(C)C3CCC21C (stereo not given)	-1.79% (inactive)
COC1=C[C@@H]2[C@@H]3Cc4ccc(OC)c(O)c4[C@]2(CCN3C)CC1=O	5.14% (inactive)
OC(Cn1c2ccccc2c2ccccc21)C[n+]1ccccc1 (stereo not given)	-10% (inactive)
COc1ccccc1-n1c(O)c(C=NC2CC2)c(=O)[nH]c1=O	-5.91% (inactive)
CC1CNCCN1c1ccc(Cl)cc1 (stereo not given)	0.71% (inactive)
Fc1cccc(F)c1CN1CCN(Cc2c(F)cccc2F)CC1	-1.68% (inactive)
COc1c(O)ccc2c1-c1c3c(cc4c1C(C2)N(C)CC4)OCO3 (stereo not given)	0.43% (inactive)
COc1ccc2c(c1O)-c1cccc3c1[C@@H](C2)N(C)CC3	15.8% (active)
Cc1cc(N2CCNC[C@@H]2C)ccc1N1CC[C@H](O)C1	15.6% (active)
